Data taken from PubChem BioAssay AID743269 (The Scripps Research Institute Molecular Screening Center, 2014).
The campaign covered roughly 370,000 compounds. About 2,400 (0.65%) were called active.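 Rule for the calls: active = inhibition above the screen-wide mean plus 3 SD (cut at about 13% in these data); inactive = the rest.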 What follows is part of a selection rich in actives, with near analogues and random picks from the rest.

What follows are molecules tested on HIV-1 integrase (with human LEDGF/p75) (assay: blockers of LEDGF/p75-dependent integrase strand transfer – biochemical, TR-FRET, high throughput, primary screen (AID 743269;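 note: signal is the Cy5 over europium emission ratio at 671 and 618 nm; 0% = plate median of compound wells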)). Conditions: TR-FRET IN-LEDGF/p75 DNA integration, Eu/Cy5; at 3.7 µM; hits give high values.

Row | Compound | inhibition
1 | O=C(c1c[nH]c2ccccc12)N1CCC(Oc2cccnc2)CC1 | 8.82% (inactive)
2 | Cc1ccc(C)c(NC(=O)CCS(=O)(=O)c2ccccc2)c1 | 1.44% (inactive)
3 | CCOC(=O)[C@]12CCCC3=C1N(CCC3)C(=O)[C@@H](CC(=O)NCc1cccs1)C2 | -1.84% (inactive)
4 | CCOC(=O)c1ccc(NC(=O)CSc2ncccn2)cc1 | 21.2% (active)
5 | C=CCn1c2ccccc2c2nnc(SCc3[nH]c(=O)[nH]c3C(=O)CCCCC(=O)OCC)nc21 | 43.2% (active)
6 | O=C(CSc1nc2sc3c(c2c(=O)n1-c1ccccc1)CCCC3)NN=Cc1ccc(OCc2ccccc2)cc1 | -1.95% (inactive)
7 | CN(CCO)c1cccc2c1S(=O)(=O)N(Cc1cn(Cc3ccc(C(F)(F)F)cc3)nn1)Cc1ccccc1O2 | 5.32% (inactive)
8 | O=C(OCC#CCSc1nnc(-c2ccco2)o1)c1ccc(F)cc1 | -2.28% (inactive)
9 | COc1ccnc(NC(=S)N2CCN(c3ncc(C(F)(F)F)cc3Cl)CC2)c1 | 4.7% (inactive)
10 | Cc1cc(C(=O)N/N=C/c2ccc(O)c([N+](=O)[O-])c2)c(C)n1-c1ccc(F)cc1 | 18.1% (active)
11 | Cc1ccc(-n2c(SCC(=O)Nc3cccc4ccccc34)nnc2-c2ccccn2)cc1 | -0.35% (inactive)
12 | CC1(C(=O)NCc2ccc3c(c2)OCO3)CCN1CCc1ccccc1 (configuration not stated) | 3.29% (inactive)
13 | CN(O)C(=S)c1ccccc1 | 21.8% (active)
14 | CN[C@H]1C[C@H]2c3cc(N4CCOCC4)ccc3CCN2C[C@H]1[C@H](C)O | 3.07% (inactive)
15 | O=S1(=O)c2c(cccc2N2CCSCC2)Oc2ccccc2CN1Cc1cn(Cc2ccc(F)cc2)nn1 | -4.35% (inactive)
16 | Cn1c(SCC(=O)N2CCCC2)nnc1-c1ccc2c(c1)OCO2 | 0.18% (inactive)
17 | CCOc1cccc(=O)c2c(C)n(CC3CCCO3)c(C)c12 (configuration not stated) | 19.8% (active)
18 | O=C(OCCOc1ccccc1F)c1cc(S(=O)(=O)N2CCOCC2)ccc1F | 13.4% (active)
19 | C=CC1=C(C(=O)O)N2C(=O)[C@@H](NC(=O)/C(=N\OCC(=O)O)c3csc(N)n3)[C@H]2SC1 | 19.9% (active)
20 | O=C(NCCCc1ccccc1)[C@H](Cc1ccccc1)NC1(C(=O)NCCc2c[nH]c3ccccc23)CCC1 | -0.75% (inactive)
21 | c1coc(CCNc2ncnc3ccc(-c4ccc5c(c4)OCO5)cc23)c1 | 2.41% (inactive)
22 | Brc1ccc(C2CC(c3ccccc3)=Nc3ccccc3N2)cc1 (configuration not stated) | 5.04% (inactive)

Row | Compound | inhibition
23 | CC(=O)c1cc(-c2ccc3ccccc3c2)c(=O)n2c1CCC2 | 0.07% (inactive)
24 | COC(=O)[C@]12C[C@H](CC(=O)NCc3ccccc3)C(=O)N(Cc3ccccc3)C1=C[C@H](COCc1ccccc1)O[C@@H]2C | -1.62% (inactive)
25 | C#CCN([C@H](C(=O)OC)C(C)CC)S(=O)(=O)c1ccccc1Br (some centres not stated) | 2.37% (inactive)
26 | CC(C(=O)Nc1ccccc1-c1ccccc1)N1CCOCC1 (configuration not stated) | -2.51% (inactive)
27 | C=CCN1C(=O)[C@H](CC(=O)NCCCN2CCCC2=O)[C@@]2(C(=O)OCC)CCCC=C12 | -3.27% (inactive)
28 | Cc1cc2nc3c(=O)[nH]c(=O)nc-3n(C[C@H](O)[C@H](O)[C@H](O)CO)c2cc1C | -0.23% (inactive)
29 | CCOC(=O)c1c(C)oc(C)c(C(=O)OCC)c1=O | 3.08% (inactive)
30 | CCOC(=O)c1c(C)oc2cc(Br)c(OCC(N)=O)cc12 | -0.08% (inactive)
31 | Cc1ccc(N=C2NC(=O)/C(=C/C=C/c3ccco3)S2)cc1C | 16.8% (active)
32 | COc1ccc(S(=O)(=O)N2CCCCC2)cc1C(=O)NC1CCS(=O)(=O)C1 (configuration not stated) | 19.8% (active)
33 | CCCOc1ccc(Oc2c(Cl)cnn(Cc3cccc4ccccc34)c2=O)cc1 | -4.41% (inactive)
34 | CCc1cc2c(SCC(=O)Nc3ncc(Cl)c(C)c3Cl)ncnc2s1 | 44.2% (active)
35 | COc1ccc(-n2c(SCC(=O)Nc3ccc4c(c3)OCCO4)nnc2-c2ccc(Cl)cc2)cc1 | 3.45% (inactive)
36 | CCOc1ccc(-n2c(SCC(=O)Nc3cc(C)c(NC(=O)c4ccccc4)cc3OC)nnc2-c2cccc(Cl)c2)cc1 | -4.78% (inactive)
37 | C[C@H](NC(=O)c1ccccc1Cl)C(=O)OCC(=O)N1CCN(c2ccccc2)CC1 | 1.43% (inactive)
38 | CC(C)CNc1cccc2c1S(=O)(=O)N(Cc1cn(Cc3ccccc3C(F)(F)F)nn1)Cc1ccccc1O2 | -0.84% (inactive)
39 | Cc1ccc(Cn2cc(CN3[C@@H](CC(C)C)COc4ccc(Cl)cc4S3(=O)=O)nn2)cc1 | 1.01% (inactive)
40 | COC(=O)C1CN(CCc2ccccc2)CCS(=O)(=O)N1Cc1ccc(F)cc1 (configuration not stated) | -0.36% (inactive)
41 | COc1cccc(CNC(=O)C2CCCN(c3nc4ccccc4o3)C2)c1OC (configuration not stated) | 3.24% (inactive)
42 | COP(=O)(O)CNC(=O)OCc1ccccc1 | 2.52% (inactive)
43 | CCC(CO)Nc1cccc2c1S(=O)(=O)N(Cc1cn(Cc3ccccc3C(F)(F)F)nn1)Cc1ccccc1O2 (configuration not stated) | -2.25% (inactive)
44 | Cc1cc(SCC(=O)NCCN2C(=O)CSC2=O)nc2ccccc12 | 24.8% (active)

Row | Compound | inhibition
45 | C=CCN1C(=O)[C@H](CC(=O)N2CCN(C(=O)OCC)CC2)[C@@]2(C(=O)OCC)CCCC=C12 | -0.39% (inactive)
46 | COC(=O)[C@]12C[C@H](CC(=O)NCc3cccc4ccccc34)C(=O)N(CCc3ccc(OC)c(OC)c3)C1=C[C@H](C1CCCC1)O[C@@H]2C | 3.8% (inactive)
47 | CCOC(=O)c1ccc(NC(=O)Cn2cnc3cc(C)c(C)cc32)cc1 | -0.18% (inactive)
48 | CN(C)[C@@H]1C(=O)C(C(N)=O)=C(O)[C@@]2(O)C(=O)C3=C(O)c4c(O)ccc(Cl)c4[C@@H](O)[C@H]3C[C@@H]12 | 38.5% (active)
49 | Clc1ccc(C2=CSC3=Nc4cccc5cccc(c45)N23)cc1 | 37.2% (active)
50 | OCCN1CCOCCOCCN(CCO)CCN(CCO)CC1 | -1.91% (inactive)
51 | O=C(Cn1c(=O)n(Cc2ccco2)c(=O)c2ccccc21)NCC1CCCO1 (configuration not stated) | 2.8% (inactive)
52 | O=C(NCCCn1ccnc1)c1cc(-c2ccccc2)on1 | 1.32% (inactive)
53 | Cc1nc2c(C(=O)NCc3cccs3)cnn2c(C)c1Cc1ccc(F)cc1 | -1.76% (inactive)
54 | CCC(C)[C@@H](C(=O)OC)N(CCc1cn(Cc2ccccc2)nn1)S(=O)(=O)c1ccccc1Br (some centres not stated) | 1.03% (inactive)
55 | O=C(CC1(O)C(=O)N(CN2CCOCC2)c2ccccc21)c1ccccc1 (configuration not stated) | 3.55% (inactive)
56 | O=C(Nc1ccccc1)N1CCN(Cc2nc3ccccc3c(=O)[nH]2)CC1 | -2.46% (inactive)
57 | CCOc1ccc(NC(=O)c2cccc3c2C(=O)N(CC2CCCO2)C3)cc1 (configuration not stated) | 0.61% (inactive)
58 | O=C(Nc1nnc(-c2ccccc2)o1)c1cccc(S(=O)(=O)N2CCOCC2)c1 | 4.42% (inactive)
59 | O=C1Nc2ccccc2OC1CC(=O)N1CCCCCCC1 (configuration not stated) | 0.2% (inactive)
60 | COC(=O)c1cc(S(=O)(=O)N2CCN(c3ccccc3C)CC2)cn1C | -0.95% (inactive)
61 | O=C(CN(C(=O)c1csnn1)c1cccc(Cl)c1)NC1CCCC1 | 27.8% (active)
62 | NNc1cccc(C=Cc2ccccc2)cc1=O | 29.3% (active)
63 | O=C(CCS(=O)(=O)c1ccccc1)Nc1ccc(Cl)c(Cl)c1 | -0.44% (inactive)
64 | COc1ccc(C2NC(=O)N(C)C(C)=C2[N+](=O)[O-])cc1 (configuration not stated) | -0.24% (inactive)
65 | CCCC[C@H](C(=O)N(CC)c1ccccc1)[C@@H](O)c1ccc2ccccc2c1 | -3.33% (inactive)
66 | O=C(NCc1cccs1)C1CCN(S(=O)(=O)c2ccccc2[N+](=O)[O-])CC1 | 3.07% (inactive)

Row | Compound | inhibition
67 | COc1cc(NC(=O)COC(=O)c2cnc(C)cn2)c(C)cc1[N+](=O)[O-] | -1.79% (inactive)
68 | COc1ccc(S(=O)(=O)N2CCOCC2)cc1C(=O)NC1CCCCC1 | 1.4% (inactive)
69 | COC(=O)c1ccccc1-n1cc(COC(=O)NCCc2ccccc2)nn1 | -3.43% (inactive)
70 | Cc1ccccc1CN1CCCCC(NC(=O)Nc2ccccc2F)C1=O (configuration not stated) | -1.11% (inactive)
71 | CC(C)(C)NC(=O)C(c1cccnc1)N(C(=O)c1cnco1)c1ccc(C(C)(C)C)cc1 (configuration not stated) | 0.93% (inactive)
72 | Cc1oc2c(c1C(=O)N1CCOCC1)C(=O)c1ccccc1C2=O | 18.3% (active)
73 | CC(C)(C)OC(=O)NCc1cc(F)ccc1/C=C/S(=O)(=O)NCCc1ccccc1 | 1.04% (inactive)
74 | CCN1CCN(C(=O)C2CCN(S(=O)(=O)c3cc(Cl)ccc3Cl)CC2)CC1 | 1.63% (inactive)
75 | O=C(NC1CCCCN(Cc2ccc(Cl)cc2)C1=O)c1ccc(Br)cc1 (configuration not stated) | 2.38% (inactive)
76 | O=C1CC[C@@]23CCCN2C(=O)CCC[C@H]3[C@H]1Cc1ccccc1 | -0.34% (inactive)
77 | CCc1c(-c2ccccc2)nc(N)c(C#N)c1-c1cccs1 | 0.5% (inactive)
78 | CC(CCN1CCC(C(O)(c2ccccc2)c2ccccc2)CC1)Oc1ccc(C(F)(F)F)cc1 (configuration not stated) | -3.25% (inactive)
79 | Cc1ccc(-n2c(COc3ccccc3)nnc2SCC(=O)Nc2ccc3c(c2)OCCO3)cc1 | -2.45% (inactive)
80 | C#CCCN([C@H](C(=O)OC)C(C)C)S(=O)(=O)c1ccc(F)cc1Br | -3.33% (inactive)
81 | CCN(CC)S(=O)(=O)c1cc(C(=O)Nc2ccccn2)ccc1C | 1.24% (inactive)
82 | CCOC(=O)c1csc(NC(=O)C2CCCN(S(=O)(=O)c3ccc(Cl)s3)C2)n1 (configuration not stated) | 3.42% (inactive)
83 | Cc1c(CC(=O)N2CCN(C(=O)C3COc4ccccc4O3)CC2)c(=O)oc2c(O)c(O)ccc12 (configuration not stated) | 67.8% (active)
84 | COCCNC(=S)c1ccc(OC)cc1 | -1.56% (inactive)
85 | CCn1nc(C)c(CN2CCN(Cc3ccc(OC)c(C)c3C)C(CCO)C2)c1C (configuration not stated) | 13.4% (active)
86 | CCOC(=O)c1ccc(NC(=S)N2CCN(c3ccccn3)CC2)cc1 | 3.04% (inactive)
87 | COc1ccc2c(c1)c(=Cc1ccc(N(C)C)cc1)c1cc(-c3ccccc3)[n+](C)n12 | 18.8% (active)
